Experimental findings from PubChem BioAssay (NCATS) are described below.

Structures are written as SMILES. Inconclusive results are not listed. Active and inactive are the calls of the source. Unless noted, calls follow the shape of the dose curve; as a rule, active = well fitted curve in either direction with a large enough effect (not every such curve was filed as active); inconclusive = small, poorly fitted or top-dose-only effect, or another doubt; inactive = flat fitted curve, though single readings scatter. Some results are limits rather than exact numbers.

Experiment [1] deals with Lysosomal acid glucosylceramidase (Homo sapiens) (UniProt P04062). The experiment is described as follows: Glucocerebrosidase-p2 (AID 348; in the data active = potency below about 10 µM; also: potency is read from the fitted curve at half-maximal effect). The conditions noted are these: purified GBA, blue fluorogenic substrate, 40 min. The essentials: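 Normal human glucocerebrosidase (0.2 nM) with blue fluorogenic substrate (80 uM final) in citrate/phosphate pH 5.9 with 10mM sodium taurocholate, 0.01% tween-20; 40 min RT, NaOH/glycine stop; fluorescence Ex 365/Em 440; AC50 from a titration from 0.6 nM upwards.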
Lysosomal acid glucosylceramidase (Homo sapiens), sequence (P04062 whole entry, looked up): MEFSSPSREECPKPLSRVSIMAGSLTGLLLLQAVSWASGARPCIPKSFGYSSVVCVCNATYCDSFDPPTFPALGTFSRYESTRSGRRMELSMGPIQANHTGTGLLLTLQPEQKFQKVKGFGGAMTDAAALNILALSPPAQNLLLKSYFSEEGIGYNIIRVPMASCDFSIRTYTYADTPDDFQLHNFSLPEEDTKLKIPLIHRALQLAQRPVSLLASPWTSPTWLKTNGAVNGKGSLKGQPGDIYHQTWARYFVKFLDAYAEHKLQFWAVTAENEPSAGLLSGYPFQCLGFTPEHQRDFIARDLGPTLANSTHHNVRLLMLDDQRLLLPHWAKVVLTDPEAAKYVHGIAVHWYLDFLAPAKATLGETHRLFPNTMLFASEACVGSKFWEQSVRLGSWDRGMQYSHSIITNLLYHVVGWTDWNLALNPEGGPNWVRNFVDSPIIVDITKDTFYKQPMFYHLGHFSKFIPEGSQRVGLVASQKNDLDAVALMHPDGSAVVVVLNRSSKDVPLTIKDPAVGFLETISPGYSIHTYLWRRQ

Experiment [2] in a line: AP1 Signaling Pathway (AID 357).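 Also: ME-180 reporter cells stimulated with EGF at its EC50 level; % is scaled to controls: 0 for no effect and ±100 for the full control effect.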 The note with it: ME-180 AP-1-bla reporter, EGF-induced, beta-lactamase ratio, 5 h; at 7.69 µM (top of the series) unless noted. The essentials:
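AP-1-bla ME-180 cells, Opti-MEM + 0.5% dialyzed FBS, plated overnight 37 °C. Cpd titration + EC50 EGF, 5 h 37 °C. CCF4 2.5 h RT; ex 405, em 460/530 ratio → %activity, AC50.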

Experiment [3] deals with Cytochrome P450 1A2 (Homo sapiens) (UniProt P05177). Description: p450-cyp1a2 (AID 410; calls by dose curve; also: potency is read from the fitted curve at half-maximal effect;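 as to activity change, negative = inhibition: -100% = full effect of reference inhibitor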). The note with it: recombinant CYP1A2, luciferin-ME demethylation, luminescence; series mostly up to 57 µM. The essentials:
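Read-out is luminescence from luciferin produced by CYP1A2 demethylation of Luciferin-ME (100uM, at Km). Detection reagent stopped the 60 min NADPH-dependent reaction; signals were normalized to 57 uM furafylline.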

Experiment [4] is described as follows: NFAT Signaling Pathway (AID 444).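 Also: carbachol stimulus at about its EC50 of 1 µM final; % is scaled to controls: 0 for no effect and ±100 for the full control effect.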 The note with it: Jurkat NFAT-bla M1, carbachol, beta-lactamase ratio, 5 h; at 7.69 µM (top of the series) unless noted. The essentials:
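Jurkat cells carrying an NFAT-driven β-lactamase reporter and co-transfected muscarinic M1 receptor were treated with compound plus carbachol (1 uM final, an EC50 level) for 5 h at 37 °C. CCF4 loading followed for 1 h at RT; 460/530 nm ratio gave %activity.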

A short description of experiment [5]: Stat Signaling Pathway (AID 446).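 Also: ME-180 cervical cancer cells given 40 pM IL-6 alongside compound; SIE-controlled beta-lactamase reporter measured as 460/530 nm FRET emission ratio; % is scaled to controls: 0 for no effect and ±100 for the full control effect.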 The note with it: ME-180 (cervical carcinoma) SIE beta-lactamase reporter, IL-6 stimulated, 5 h; at 7.69 µM (top of the series) unless noted. The essentials:
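Compound effects on IL-6-induced STAT reporter activity were measured in ME-180 cells. After overnight culture, cells were co-treated with 40 pM IL-6 for 5 hrs before beta-lactamase substrate loading at room temperature.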

Experiment [6] has as its target Glucocorticoid receptor (Homo sapiens) (UniProt P04150). The experiment is described as follows: GR-EFC Redistribution (AID 451; calls by dose curve; also: potency is read from the fitted curve at half-maximal effect). The note with it: CHO-K1 GR-EFC translocation, beta-gal luminescence, 2 h. The essentials: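 CHO-K1 cells stably expressing nuclear-localized β-gal enzyme acceptor and GR fused C-terminally to the enzyme donor fragment; ligand-driven nuclear translocation restores β-gal by complementation. Compounds titrated up to 46 uM final, 2 h at 37 °C; luminescence read.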

Experiment [7] deals with Mitogen-activated protein kinase 10 (Mus musculus) (UniProt Q61831). The experiment is described as follows: JNK3 AlphaScreen Assay (AID 530).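 Also: kinase came from lysate of stimulated human HepG2 cells; signal reports phosphorylation of biotinylated GST-cJun 1-79 at Ser73 with 10 µM ATP; % is scaled to controls: 0 for no effect and ±100 for the full control effect.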 The note with it: JNK3 lysate, c-Jun phosphorylation; series mostly up to 57.1 µM. The essentials:
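Biotinylated GST-cJun(1-79) served as substrate for JNK3 in HepG2 lysates stimulated with IL-1beta and TNF-alpha. ATP was 10 uM final, pH 7.6. Ser73 phosphorylation was quantified by AlphaScreen (680 nm excitation).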
Background: Bead proximity is the source of the signal in Alpha formats.

For experiment [8], the target named is 3',5'-cyclic-AMP phosphodiesterase 4B (Homo sapiens) (UniProt Q07343). The experiment is described as follows: qHTS Assay for Inhibitors of PDE-IV (AID 607; active = well fitted activation curve with a large enough effect in the main read-out, with a control signal flat, not every such curve was filed as active; also: % of control where 0% means no effect). The conditions noted are these: HEK293 ACTOne CNG channel cells, membrane potential fluorescence; series mostly up to 22.9 µM. The essentials: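 ACTOne HEK293 cells carry a modified cAMP-gated CNG channel and express endogenous PDE4; plated 1000 cells/well, compounds up to 22.9 uM final. Membrane-potential dye fluorescence (ex 535/em 590) was read; parental cells received 10 uM forskolin + 100 uM RO 20-1724.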
3',5'-cyclic-AMP phosphodiesterase 4B (Homo sapiens), sequence (Q07343 whole entry, looked up): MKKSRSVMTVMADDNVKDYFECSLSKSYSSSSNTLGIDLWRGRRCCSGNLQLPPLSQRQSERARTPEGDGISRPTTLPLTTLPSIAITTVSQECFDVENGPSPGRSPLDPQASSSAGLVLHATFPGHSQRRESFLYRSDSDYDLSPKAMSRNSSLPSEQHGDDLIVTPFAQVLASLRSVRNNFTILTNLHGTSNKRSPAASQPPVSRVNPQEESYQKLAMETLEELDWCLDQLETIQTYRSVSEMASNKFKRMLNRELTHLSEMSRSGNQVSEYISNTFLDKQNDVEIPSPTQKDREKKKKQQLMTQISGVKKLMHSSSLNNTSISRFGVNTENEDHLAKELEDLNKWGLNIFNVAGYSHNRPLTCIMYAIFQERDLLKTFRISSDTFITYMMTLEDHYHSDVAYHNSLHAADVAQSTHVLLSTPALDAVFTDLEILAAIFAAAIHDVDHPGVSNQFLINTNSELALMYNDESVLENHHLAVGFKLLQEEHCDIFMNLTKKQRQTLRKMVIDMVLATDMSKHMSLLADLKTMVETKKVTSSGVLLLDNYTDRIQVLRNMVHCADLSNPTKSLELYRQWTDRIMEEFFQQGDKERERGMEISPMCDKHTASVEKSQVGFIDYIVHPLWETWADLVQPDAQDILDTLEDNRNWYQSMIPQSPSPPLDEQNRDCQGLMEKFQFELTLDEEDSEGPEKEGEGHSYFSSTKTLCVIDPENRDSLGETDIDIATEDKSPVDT
On the technique in general: qHTS replaces the single test concentration by a dilution series.

Experiment [9] in a line: qHTS Assay for Lipid Storage Modulators (AID 1519; calls by dose curve). The note with it: Drosophila S3 cells, BODIPY lipid droplet/cell ratio, laser cytometry, cells loaded with oleic acid; for activity change, negative = inhibition: at 57.5 µM (top of the series). The essentials: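 Cells seeded at 5,000 per well were treated with compounds over a concentration series and loaded with oleic acid (400 uM, as added). Lipid droplet fluorescence (488 nm excitation, 500-530 nm channel) was read by laser-scanning cytometry and normalized to 20 uM Triacsin C.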

The nature of experiment [10]: Primary qHTS for small molecule stabilizers of the endoplasmic reticulum resident proteome: Secreted ER Calcium Modulated Protein (SERCaMP) assay (AID 1508630; active = well fitted curve in the direction sought with a large enough effect; an effect the other way counts as inactive or inconclusive; also: % is scaled to controls: 0 for no effect and ±100 for the full control effect). The conditions noted are these: SH-SY5Y GLuc-SERCaMP (Gaussia luciferase released on ER calcium loss) secretion, thapsigargin, luminescence; series mostly up to 38.4 µM. The essentials: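 The SH-SY5Y reporter protocol was run at 3 concentrations up to 38.3 uM (primary) or 11 concentrations (follow-up): 16 h compound, 100 nM thapsigargin for 4 h, then extracellular luciferase luminescence.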

The target of experiment [11] is Cytochrome P450 2C9 (Homo sapiens) (UniProt P11712). The experiment is described as follows: qHTS Assay for Inhibitors and Substrates of Cytochrome P450 2C9 (AID 883; active = well fitted curve in the direction sought with a large enough effect; an effect the other way counts as inactive or inconclusive; also: nearly all actives have a fitted effect of over 60% in size; also: potency is read from the fitted curve at half-maximal effect). The conditions noted are these: recombinant CYP2C9, luciferin-H luminescence, 60 min; series mostly up to 57.1 µM. The essentials:
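A luminogenic readout tracked human CYP2C9 (10nM) converting deoxyluciferin (100uM, at KM) in 25mM KPO4 during 60 min at 37C with regenerated NADPH. Values normalized to 57uM sulphaphenazole as complete inhibition.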

The target of experiment [12] is Cytochrome P450 3A4 (Homo sapiens) (UniProt P08684). The experiment is described as follows: qHTS Assay for Activators of Cytochrome P450 3A4 (AID 885; active = well fitted curve in the direction sought with a large enough effect; an effect the other way counts as inactive or inconclusive; also: nearly all actives have a fitted effect of over 65% in size). The note with it: recombinant CYP3A4, Luciferin-PPXE luminescence, 60 min; series mostly up to 57.1 µM. The essentials: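 CYP3A4 activity: Luciferin-PPXE O-dealkylation, 25uM substrate, 200mM KPO4, RT throughout. Read-out is luciferase luminescence; higher values reflect activation.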
Cytochrome P450 3A4 (Homo sapiens), sequence (P08684 whole entry, looked up): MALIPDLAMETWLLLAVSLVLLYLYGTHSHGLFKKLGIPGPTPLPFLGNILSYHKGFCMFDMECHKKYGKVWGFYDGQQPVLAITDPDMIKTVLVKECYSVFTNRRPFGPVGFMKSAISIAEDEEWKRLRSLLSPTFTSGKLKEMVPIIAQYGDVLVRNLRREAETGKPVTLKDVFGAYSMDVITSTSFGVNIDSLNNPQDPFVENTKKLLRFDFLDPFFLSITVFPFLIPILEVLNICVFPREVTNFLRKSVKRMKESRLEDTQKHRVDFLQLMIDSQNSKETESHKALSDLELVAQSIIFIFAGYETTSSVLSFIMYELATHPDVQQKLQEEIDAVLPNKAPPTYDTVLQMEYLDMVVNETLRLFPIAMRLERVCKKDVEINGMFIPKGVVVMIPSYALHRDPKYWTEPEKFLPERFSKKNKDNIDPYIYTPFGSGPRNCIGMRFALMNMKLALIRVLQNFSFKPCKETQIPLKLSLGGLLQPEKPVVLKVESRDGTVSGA

Experiment [13] has the same target. Description: qHTS Assay for Inhibitors and Substrates of Cytochrome P450 3A4 (AID 884; active = well fitted curve in the direction sought with a large enough effect; an effect the other way counts as inactive or inconclusive; also: potency is read from the fitted curve at half-maximal effect; nearly all actives have a fitted effect of over 50% in size). The note with it: recombinant CYP3A4, Luciferin-PPXE luminescence; series mostly up to 57.1 µM. The essentials: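 Luminescent readout of luciferin produced by CYP3A4 (20 nM) dealkylation of Luciferin-PPXE, 25 uM (its KM). NADPH-driven reaction ran 60 min at RT after 10 min compound preincubation; data scaled to 57 uM ketoconazole as 100% inhibition.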

Experiment [14] has as its target Cytochrome P450 2D6 (Homo sapiens) (UniProt P10635). Description: qHTS Assay for Inhibitors and Substrates of Cytochrome P450 2D6 (AID 891; active = well fitted curve in the direction sought with a large enough effect; an effect the other way counts as inactive or inconclusive; also: potency is read from the fitted curve at half-maximal effect; nearly all actives have a fitted effect of over 60% in size). The conditions noted are these: recombinant CYP2D6, luciferin-ME EGE luminescence; series mostly up to 57.1 µM. The essentials: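 Luminescent read-out of luciferin formed by 5 nM human CYP2D6 demethylating 30 uM Luciferin-ME EGE (Km level) over 60 min at room temperature after NADPH regeneration addition. Data normalized to full inhibition by 1.43 uM quinidine.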

Experiment [15] has as its target Cytochrome P450 2C19 (Homo sapiens) (UniProt P33261). The experiment is described as follows: qHTS Assay for Inhibitors and Substrates of Cytochrome P450 2C19 (AID 899; active = well fitted curve in the direction sought with a large enough effect; an effect the other way counts as inactive or inconclusive; also: potency is read from the fitted curve at half-maximal effect; nearly all actives have a fitted effect of over 60% in size). The conditions noted are these: recombinant CYP2C19, luciferin-H EGE luminescence; series mostly up to 57.1 µM. The essentials:
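NADPH-dependent conversion of Luciferin-H EGE (10uM, at KM) by 5nM enzyme in 50mM KPO4, 60 min at 37C following 10 min compound preincubation. Stopped with luciferin detection buffer; luminescence read after 20 min.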

The mark [16] stands for this setting: measured here: cell count channel max response.
[17] abbreviates: measured here: lipid channel max response.

Glucocorticoid receptor (Homo sapiens), sequence (P04150 whole entry, looked up, the tested form may be a part): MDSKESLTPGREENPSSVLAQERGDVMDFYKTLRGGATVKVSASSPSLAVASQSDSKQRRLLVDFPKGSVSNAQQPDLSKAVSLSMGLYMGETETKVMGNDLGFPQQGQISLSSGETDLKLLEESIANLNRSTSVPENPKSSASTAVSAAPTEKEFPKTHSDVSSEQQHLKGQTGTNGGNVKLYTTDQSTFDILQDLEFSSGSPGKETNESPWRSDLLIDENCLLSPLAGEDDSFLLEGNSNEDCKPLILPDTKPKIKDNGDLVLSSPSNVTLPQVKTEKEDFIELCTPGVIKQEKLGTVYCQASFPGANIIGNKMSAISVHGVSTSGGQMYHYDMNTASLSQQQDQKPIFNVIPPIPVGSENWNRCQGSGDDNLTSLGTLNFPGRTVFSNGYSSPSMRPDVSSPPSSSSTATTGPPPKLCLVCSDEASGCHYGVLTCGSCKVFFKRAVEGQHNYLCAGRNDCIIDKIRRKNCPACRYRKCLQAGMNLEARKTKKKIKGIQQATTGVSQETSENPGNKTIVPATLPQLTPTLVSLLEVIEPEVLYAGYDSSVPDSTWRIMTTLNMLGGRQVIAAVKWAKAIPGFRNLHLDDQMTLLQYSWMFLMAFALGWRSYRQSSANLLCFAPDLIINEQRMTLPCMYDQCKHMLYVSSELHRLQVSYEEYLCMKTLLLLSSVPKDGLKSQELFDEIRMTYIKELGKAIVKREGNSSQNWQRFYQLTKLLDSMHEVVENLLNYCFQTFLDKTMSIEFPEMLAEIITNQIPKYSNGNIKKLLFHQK
Cytochrome P450 1A2 (Homo sapiens), sequence (P05177 whole entry, looked up): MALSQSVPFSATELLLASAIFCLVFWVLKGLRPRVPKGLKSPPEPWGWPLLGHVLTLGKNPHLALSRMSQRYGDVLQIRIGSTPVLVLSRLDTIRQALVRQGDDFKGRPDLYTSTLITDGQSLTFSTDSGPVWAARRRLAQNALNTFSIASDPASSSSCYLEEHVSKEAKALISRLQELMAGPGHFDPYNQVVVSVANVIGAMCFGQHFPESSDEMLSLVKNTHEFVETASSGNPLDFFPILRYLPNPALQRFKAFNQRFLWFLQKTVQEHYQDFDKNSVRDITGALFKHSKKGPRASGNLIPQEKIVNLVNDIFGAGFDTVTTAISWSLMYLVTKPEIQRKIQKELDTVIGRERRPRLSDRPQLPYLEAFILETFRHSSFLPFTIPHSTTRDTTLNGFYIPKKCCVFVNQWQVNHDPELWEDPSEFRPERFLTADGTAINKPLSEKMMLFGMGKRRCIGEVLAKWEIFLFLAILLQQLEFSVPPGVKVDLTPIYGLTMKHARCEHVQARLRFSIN
Cytochrome P450 2C9 (Homo sapiens), sequence (P11712 whole entry, looked up): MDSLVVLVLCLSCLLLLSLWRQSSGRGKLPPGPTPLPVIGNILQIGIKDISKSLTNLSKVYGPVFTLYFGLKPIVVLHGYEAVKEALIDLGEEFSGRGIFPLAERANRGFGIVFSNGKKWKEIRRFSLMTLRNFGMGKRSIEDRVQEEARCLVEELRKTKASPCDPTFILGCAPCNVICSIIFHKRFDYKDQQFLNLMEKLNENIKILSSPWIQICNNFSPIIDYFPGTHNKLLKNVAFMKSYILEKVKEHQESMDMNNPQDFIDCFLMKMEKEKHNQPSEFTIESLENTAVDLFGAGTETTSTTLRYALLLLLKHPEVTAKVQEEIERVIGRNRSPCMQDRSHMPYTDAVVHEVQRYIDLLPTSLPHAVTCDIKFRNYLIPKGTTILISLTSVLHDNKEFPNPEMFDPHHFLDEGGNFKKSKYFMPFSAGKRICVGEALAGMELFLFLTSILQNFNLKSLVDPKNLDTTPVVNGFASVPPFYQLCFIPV
Cytochrome P450 2D6 (Homo sapiens), sequence (P10635 whole entry, looked up): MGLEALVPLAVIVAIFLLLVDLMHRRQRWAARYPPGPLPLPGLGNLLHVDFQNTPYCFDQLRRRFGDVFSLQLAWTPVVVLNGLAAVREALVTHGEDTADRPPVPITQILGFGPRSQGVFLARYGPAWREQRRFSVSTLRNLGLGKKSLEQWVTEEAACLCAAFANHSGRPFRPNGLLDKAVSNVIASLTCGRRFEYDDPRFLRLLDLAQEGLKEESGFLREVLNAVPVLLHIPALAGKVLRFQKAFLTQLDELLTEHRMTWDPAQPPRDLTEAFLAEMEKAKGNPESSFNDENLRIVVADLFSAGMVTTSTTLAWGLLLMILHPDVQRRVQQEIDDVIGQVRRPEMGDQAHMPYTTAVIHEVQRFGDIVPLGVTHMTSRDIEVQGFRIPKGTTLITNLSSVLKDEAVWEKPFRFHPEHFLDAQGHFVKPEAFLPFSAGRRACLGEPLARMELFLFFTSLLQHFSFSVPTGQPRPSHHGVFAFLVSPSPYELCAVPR
Cytochrome P450 2C19 (Homo sapiens), sequence (P33261 whole entry, looked up): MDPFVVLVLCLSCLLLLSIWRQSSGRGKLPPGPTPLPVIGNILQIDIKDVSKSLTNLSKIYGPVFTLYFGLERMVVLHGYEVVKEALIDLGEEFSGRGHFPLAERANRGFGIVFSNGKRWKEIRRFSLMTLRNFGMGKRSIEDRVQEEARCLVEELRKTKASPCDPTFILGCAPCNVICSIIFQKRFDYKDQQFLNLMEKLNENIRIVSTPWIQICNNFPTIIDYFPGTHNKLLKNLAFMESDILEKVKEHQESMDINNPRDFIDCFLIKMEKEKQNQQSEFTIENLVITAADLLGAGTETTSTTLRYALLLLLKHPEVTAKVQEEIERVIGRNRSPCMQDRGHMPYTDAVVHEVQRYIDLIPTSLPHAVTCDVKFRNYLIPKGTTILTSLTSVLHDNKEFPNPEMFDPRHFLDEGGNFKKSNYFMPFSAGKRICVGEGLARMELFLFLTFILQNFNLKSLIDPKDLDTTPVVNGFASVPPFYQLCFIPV

`COC(=O)N1CCC[C@@]2(CCN(C(=O)Nc3cccc(C#N)c3)C2)C1`: the Potency in experiment [1] was > 11.4 µM (inactive); in experiment [6] it was > 46 µM (inactive). Besides, the activity change, negative = inhibition was -12.4% (inactive) in experiment [2], 19.3% (inactive) in [4] and 6.94% (inactive) in experiment [9]. Besides, the Potency entry in [3], in experiment [8] and in [10] was “inactive” throughout. Besides, the activity, negative = inhibition in experiment [5] was 6.31% (inactive). In addition, the compound was called inactive in experiment [7]. Moreover, the max response in [9] (setting [16]) stood at 4.39%; in experiment [9] (setting [17]), 15.8%.

In the case of `CC(=O)N1CCC2(CC1)CN(c1ccncc1)C2`, the Potency was > 11.4 µM (inactive) in experiment [1] and > 46 µM (inactive) in experiment [6]. The activity change, negative = inhibition in experiment [2] is -4.3% (inactive); in experiment [4], 0.609% (inactive); in experiment [9] it was 2.66% (inactive). For the same compound, the Potency result in experiment [3], in experiment [8], in experiment [11] and in experiment [10] was “inactive” each time. For the same compound, in [5], the activity, negative = inhibition is 0.403% (inactive). For the same compound, the outcome in experiment [7] was inactive. In addition, the max response came to 11.6% in [9] (setting [16]) and 16.2% in [9] (setting [17]).

Regarding `Cc1noc(C)c1C(=O)N1CCC2(CC1)CN(c1ncccn1)C2`, the Potency is > 11.4 µM (inactive) in experiment [1] and > 46 µM (inactive) in [6]. For the same compound, the results for the activity change, negative = inhibition in [2], in [4] and in experiment [9] were -8.73% (inactive), 13.3% (inactive) and 6.33% (inactive), respectively. Further, the Potency result in experiment [3], in experiment [8] and in [10] was “inactive” in each case. Also, in experiment [5], the activity, negative = inhibition was 2.57% (inactive). The result in [7] was inactive. For the same compound, the figures for the max response in [9] (setting [16]) and in experiment [9] (setting [17]) were 15.3% and 24.4%, respectively.

With `O=C(Oc1ccccc1)N1CCC2(CC1)CCN(c1ccccc1)CC2`, the values for the Potency in experiment [1] and in experiment [6] were > 11.4 µM (inactive) and > 46 µM (inactive), respectively. Further, the activity change, negative = inhibition in [2] is 20.6% (inactive); in experiment [4], -26.1% (inactive); in experiment [9], -1.08% (inactive). For the same compound, the Potency result in experiment [3], in experiment [8] and in [10] was “inactive” each time. Also, the activity, negative = inhibition in [5] was -1.28% (inactive). Further, in experiment [7], the compound was classed as inactive. The max response in experiment [9] (setting [16]) is -1.11%; in experiment [9] (setting [17]), -1.37%.

As for `O=C(c1csnn1)N1CCC2(CCCN(c3ccccc3)C2)CC1`, the Potency in experiment [1] was > 11.4 µM (inactive); in [6], > 46 µM (inactive); in [11], 7.94 µM (active). Also, the activity change, negative = inhibition is -2.99% (inactive) in experiment [2], 1.2% (inactive) in [4] and -0.699% (inactive) in experiment [9]. Besides, the Potency result in experiment [3], in experiment [8], in experiment [12] and in [10] was “inactive” each time. Further, the activity, negative = inhibition in [5] was -8.69% (inactive). For the same compound, the compound was classed as inactive in experiment [7]. For the same compound, the figures for the max response in experiment [9] (setting [16]) and in experiment [9] (setting [17]) were 7.99% and 11.5%, respectively.

For the compound `O=C(c1cc(C(F)(F)F)cc(C(F)(F)F)c1)N1CCC[C@@]2(CCN(Cc3ccncc3)C2)C1`, the Potency is > 11.4 µM (inactive) in [1]; 12.6 µM (active) in experiment [3]; > 46 µM (inactive) in experiment [6]; 0.0794 µM (active) in experiment [11]; 0.501 µM (active) in [13]; 5.01 µM (active) in experiment [14]. Besides, in experiment [15], the Potency was 0.199 µM (active). Besides, the figures for the activity change, negative = inhibition in experiment [2], in experiment [4] and in experiment [9] were -6.9% (inactive), -25.1% (inactive) and 7.2% (inactive), respectively. Further, the activity, negative = inhibition in experiment [5] is -8.97% (inactive). The result in experiment [7] was inactive. The Potency result in [8], in [12] and in experiment [10] was “inactive” in each case. For the same compound, the max response was determined as 20.1% in experiment [9] (setting [16]) and 28.8% in experiment [9] (setting [17]).
